Compound activity from PubChem BioAssay.
PTHR1 agonist = qHTS for PTHR1 Agonists: Primary Screen. Parathyroid hormone/parathyroid hormone-related peptide receptor (Homo sapiens), Q03431. HEK293 GP2 PTHR1 cells, GloSensor cAMP luminescence, 1 h. Potency, µM (highest dose often 115 µM), most hits filed as activators. hit rate 0.075% among 410,000. AID 743266, 2014; also: nearly all actives have a fitted effect of over 55% in size
Target sequence (Q03431 whole entry, looked up): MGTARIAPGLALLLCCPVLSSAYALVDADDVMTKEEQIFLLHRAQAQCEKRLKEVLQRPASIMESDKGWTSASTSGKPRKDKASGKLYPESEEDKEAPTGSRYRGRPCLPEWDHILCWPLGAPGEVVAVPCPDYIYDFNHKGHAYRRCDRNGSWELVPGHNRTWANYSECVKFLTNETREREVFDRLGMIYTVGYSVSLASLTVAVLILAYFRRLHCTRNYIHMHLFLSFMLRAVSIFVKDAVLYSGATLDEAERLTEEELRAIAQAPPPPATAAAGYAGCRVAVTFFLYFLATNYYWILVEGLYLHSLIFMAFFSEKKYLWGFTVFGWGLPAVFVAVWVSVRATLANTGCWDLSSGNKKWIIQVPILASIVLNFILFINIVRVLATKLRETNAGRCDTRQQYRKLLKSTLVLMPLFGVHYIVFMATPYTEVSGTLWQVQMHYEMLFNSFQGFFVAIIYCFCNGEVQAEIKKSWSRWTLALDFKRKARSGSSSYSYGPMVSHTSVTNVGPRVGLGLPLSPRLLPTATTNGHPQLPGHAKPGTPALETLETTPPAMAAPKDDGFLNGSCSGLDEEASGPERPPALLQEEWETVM
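HEK-293-derived GP2 cells expressing PTHR1 and a GloSensor cAMP reporter, 3,000/well, plated overnight, given luciferin plus IBMX (each 0.5 mM as added) for 1 h at 37 °C, then compound for 1 h at 37 °C. Luminescence was read after 15 min at room temperature.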
TRHR agonist = qHTS for Small Molecule Agonists and Allosteric Enhancers of Human TRH Receptor: Primary Screen for Agonists. activation, % at 2 µM. Thyrotropin-releasing hormone receptor (Homo sapiens), P34981. TRHR cells, calcium flux fluo-8, FDSS agonist mode. hit rate 0.18% among 360,000; in the data active = activation above about 30%
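TRHR-expressing cells loaded with fluo-8 calcium dye; 23 nL library compound pin-transferred, kinetic FDSS fluorescence (Ex 480/Em 530) recorded about 180 s for agonist-induced calcium release, before a 10 nM TRH EC20 addition for potentiator mode.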
GLP1R ag = qHTS of GLP-1 Receptor Agonists. Glucagon-like peptide 1 receptor (Homo sapiens), P43220. HEK293 GLP-1R CRE-luciferase, luminescence, 4-6 h; cells express a hypersensitive GLP-1R form. Potency, µM (highest dose often 45.6 µM), most hits filed as activators. hit rate 0.007% among 380,000
TRHR PAM = qHTS for Small Molecule Agonists and Allosteric Enhancers of Human TRH Receptor: Primary Screen for Enhancers; enhancement, % at 2 µM; hit rate 0.66% among 360,000; Thyrotropin-releasing hormone receptor (Homo sapiens), P34981; TRHR cells, fluo-8 calcium fluorescence, EC20 TRH enhancement; in the data active = enhancement above about 30%
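TRHR-expressing cells loaded with fluo-8 calcium dye were read kinetically (ex 480/em 530) during compound addition, then stimulated with an EC20 of TRH (10 nM final). Enhancement of the Gq-mediated intracellular calcium response was scored.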
GLP-1R inv ag = qHTS of GLP-1 Receptor Inverse Agonists (Inhibition Mode) | HEK293 GLP-1R CRE-luciferase, luminescence, 24 h; GLP-1R form is constitutively active | hit rate 1.6% among 410,000 | AID 624417, 2012 | Potency, µM (top dose mostly 38.3 µM), usual class: inhibitors; also: nearly all actives have a fitted effect of over 55% in size
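Readout was luciferase luminescence, measured 12 min after detection reagent at room temperature. Beforehand, GLP-1R reporter HEK293 cells had sat 12 h, then received compounds for 24 hr at 37 deg C.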
GLP1R cytotox = qHTS of GLP-1 Receptor Inverse Agonists: Cytotox Screen; HEK293 cAMP-luciferase reporter cells, luminescence, 24 h; Potency, µM (highest dose often 38.3 µM), actives largely listed as inhibitors; hit rate 0.13% among 410,000;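 also: loss of luciferase light is scored as toxicity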
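1536-well qHTS counterscreen of the MLSMR; 200 cells/uL, 12 h pre-incubation, 23 nL cpd, 24 h at 37 deg C 5% CO2, luciferase detection reagent, 12 min RT, luminescence. Inhibition = undesired.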
Numbers stand for hits; n = inactive; u = inconclusive; x = no result shown. Shown are actives, neighbours in structure and some others; about 2.4% of the full set was active somewhere. Unless noted, calls follow the shape of the dose curve; as a rule, active = well fitted curve in the direction sought with a large enough effect; inconclusive = small, poorly fitted or top-dose-only effect, or another doubt; inactive = no such curve, though single readings can be large; an effect the other way counts as inactive or inconclusive.

SMILES	PTHR1 agonist	TRHR agonist	GLP1R ag	TRHR PAM	GLP-1R inv ag	GLP1R cytotox
COc1ccc(N2CCN(Cc3nc(Cc4cccc(F)c4)no3)C(C)C2)cc1 (configuration not stated)	n	n	n	n	5.6µM	n
CCCc1cc(C(=O)NC2CCCCC2)no1	n	n	n	n	n	n
O=C(OCC(=O)N1CCCC1=O)c1cc2ccccc2o1	n	n	n	n	n	n
CCC1CN(C(=O)Nc2cccc3c2CCCC3)c2cc(Cl)ccc2O1 (configuration not stated)	n	n	x	n	10µM	n
O=C(NCCCN=C1NS(=O)(=O)c2ccccc21)c1ccncc1	n	n	n	n	n	n
COCCCNCCOCCOc1ccc(C)cc1Br	n	n	n	n	u	n
O=C(NCCc1ccccc1)c1cccc(NC(=O)C2CC2)c1	n	x	n	x	n	n
CC1=Nc2cc(C(=O)NC3CCCC3)ccc2Sc2ccc(C)cc21	n	n	n	n	5.01µM	u
O=C(COc1ccccc1N1C(=O)c2ccccc2C1=O)c1ccc(Cl)cc1	n	n	n	n	n	n
Cc1cc(C(=O)CSc2nc(N)cc(N)n2)c(C)n1CCc1ccc(F)cc1	n	n	n	n	5.6µM	n
O=C(C[C@H]1C(=O)N(CCc2ccccc2)C[C@@H]1Cc1ccccc1)Nc1ccc(Br)cc1	n	x	n	x	7.9µM	n
CCCc1cc(C(=O)N(C2CCCCC2)C2CCCCC2)no1	n	n	n	n	8.9µM	n
COc1ccc(-c2nc3ccccc3c(C(=O)Nc3ccc(S(=O)(=O)Nc4cc(C)on4)cc3)c2C)cc1	n	n	n	n	5µM	n
O=C(OC1CCCCC1)c1ccc(NC(=O)C2CCCCC2)cc1	n	n	n	n	2.51µM	n
COc1ccc(OC)c(-c2c3cc(O)c(=O)cc-3oc3cc(O)c(O)cc23)c1	n	n	n	n	u	u
CC1CN(c2cnn(C(C)C)c(=O)c2Cl)CC(C)O1 (configuration not stated)	n	n	n	n	n	n
CC1CCN(S(=O)(=O)N2CCCC(C(=O)NCc3ccccc3Cl)C2)CC1 (configuration not stated)	n	n	n	n	7.1µM	n
CCOc1ccc(OCC)c(NC(=O)CN2CCN(c3cccc(C)c3)CC2)c1	n	n	n	n	u	n
O=C(C1COc2ccccc2O1)N1CCN(S(=O)(=O)c2cc(F)ccc2F)CC1 (configuration not stated)	n	n	n	n	n	n
CC(C)OCC(O)Cn1c(N2CCCC2)nc2c1c(=O)n(C)c(=O)n2C (configuration not stated)	n	n	n	n	n	n
CC(C)c1ccccc1NC(=O)COC(=O)c1c2c(nc3ccccc13)CCN(Cc1ccccc1)C2	n	n	n	n	10µM	n
Cc1cccc(N(C(=O)c2csnn2)C(C(=O)NC2CCCC2)c2ccncc2)c1 (configuration not stated)	n	n	n	n	n	n
COc1ccc(/C=C/C(=O)Nc2ccc(Cl)c(Cl)c2)cc1OC	n	n	x	n	8.9µM	u
c1ccc(CNc2nc(N3CCN(Cc4ccccc4)CC3)nc3ccccc23)cc1	n	n	n	n	3.98µM	n
CCc1ccc(NC(=O)CN2C(=O)C(c3ccc(C)cc3)=NC23CCCCC3)cc1	n	n	x	n	11.2µM	n
CN(CC(=O)Nc1ccc(F)c(F)c1F)C(=O)Cc1ccc2c(c1)OCCO2	n	n	n	n	n	n
CC(C)n1cc(C(=O)c2ccccc2O)cc(C#N)c1=O	n	n	n	n	n	n
